Data from ChEMBL document CHEMBL3988442, “University of Dundee, Small-Polar-MMV Screening Library” (2021).

Target: AMP-activated protein kinase, AMPK (Homo sapiens) (UniProt P54646+O43741+P54619+Q9UGJ0+Q9Y478+Q13131+Q9UGI9)
Test: AMP-dependent Kinase enzyme assay. An in vitro enzyme assay that detects ADP turnover that is directly proportional to AMPK activity. This uses naive AMPK that is activated during the assay with MK-8722
Assay type: functional
Design: scale not given: direction of the effect not stated beside the values
Details: 30 µM

Q: For `O=C(c1cncc(NCC2COc3ccccc3C2)n1)N1CCOCC1` (stereo unspecified), which Percent Effect is on record?
A: Its Percent Effect is 7.56%.

Q: How did the Percent Effect turn out when `COCCCNC(=O)Nc1c(C)cccc1C(C)C` was run?
A: The Percent Effect was 7.47%.

Q: How did the Percent Effect turn out when `COCc1nc(CN2CCN(c3ccc(OC)cc3)C(=O)C2C)no1` (stereo unspecified) was run?
A: Its Percent Effect is 6.42%.

Q: Which Percent Effect does the source give for `CN1CCCC(c2nccnc2-c2cccc(C(F)(F)F)c2)C1` (stereo unspecified) here?
A: The Percent Effect was 26.4%.

Q: How did the Percent Effect turn out when `Cc1nc(CN2CCN(S(=O)(=O)N3CCCCC3)CC2)oc1C` was run?
A: Its Percent Effect is -4.45%.

Q: Which Percent Effect does the source give for `O=C(NCc1ccc(OCC2CC2)nc1)C1COc2ccccc2O1` (stereo unspecified) here?
A: The Percent Effect was -1.03%.

Q: Which Percent Effect does the source give for `Cc1[nH]nc(CCC(=O)N2CCc3c(nc[nH]c3=O)C2)c1C` here?
A: Its Percent Effect is 4.58%.

Q: For `COc1cccc(-n2cc(CN(C)Cc3ccnc(C(C)C)n3)cn2)c1`, which Percent Effect is on record?
A: The Percent Effect was -12.4%.

Q: For `CC(C)c1nn(C)cc1CNCc1cccc(N(C)C)c1`, which Percent Effect is on record?
A: The Percent Effect was -15.4%.

Q: With `FC(F)(F)Oc1cccc(CNCc2ccc(-n3cncn3)nc2)c1` as the molecule, how does the Percent Effect read?
A: The Percent Effect was 12.8%.

Q: For `N#CC1CCN(C(=O)CN2CC(c3ccccc3)CC2=O)CC1` (stereo unspecified), which Percent Effect is on record?
A: The Percent Effect was 5.49%.

Q: With `CCOc1ccc2cc(C(=O)NCCNc3ccc(C)nn3)[nH]c2c1` as the molecule, how does the Percent Effect read?
A: The Percent Effect was 6.22%.

Q: For `CS(=O)(=O)c1ccc(-c2cc(C3CC3)c(C#N)c(N)n2)cc1`, which Percent Effect is on record?
A: The Percent Effect was 12.5%.

Q: `COC(=O)c1ccc(NC(=O)CCc2ccco2)cc1` was tested. Which Percent Effect did it give?
A: Its Percent Effect is 20.9%.

Q: With `Cc1nc(N(C)C)ncc1C(=O)N(Cc1ccncc1)CC1CCCO1` (stereo unspecified) as the molecule, how does the Percent Effect read?
A: The Percent Effect was -6.01%.

Q: With `COCc1cc(NCCCSc2nnc(C)s2)ncn1` as the molecule, how does the Percent Effect read?
A: The Percent Effect was 8.32%.

Q: For `CCc1cc(NCCCc2nc(C)no2)nc(-c2ccncc2)n1`, which Percent Effect is on record?
A: Its Percent Effect is -1.39%.

Q: With `Cc1cnn(CC2CCN(CC(O)Cn3cccn3)CC2)c1` (stereo unspecified) as the molecule, how does the Percent Effect read?
A: Its Percent Effect is 11.8%.

Q: How did the Percent Effect turn out when `O=C(CCN1CCOCC1)Nc1cccc(CNCc2cccs2)c1` was run?
A: Its Percent Effect is -8.77%.

Q: How did the Percent Effect turn out when `CC(C)(C)c1nc(CC(=O)Nc2cnccc2O)cs1` was run?
A: Its Percent Effect is -0.224%.

Q: How did the Percent Effect turn out when `Cc1cc(COC(=O)[C@@H]2Cc3ccccc3CN2S(C)(=O)=O)no1` was run?
A: Its Percent Effect is 27.9%.

Q: How did the Percent Effect turn out when `COc1ccc2cc(C(=O)NCCNc3ccc(C)nn3)[nH]c2c1` was run?
A: Its Percent Effect is 8.22%.

Q: `CC1CCC(O)(CSc2nnnn2C)CC1` (stereo unspecified) was tested. Which Percent Effect did it give?
A: Its Percent Effect is 3.45%.

Q: Which Percent Effect does the source give for `CN(Cc1csc(-c2cccs2)n1)Cc1ncccc1C(=O)O` here?
A: The Percent Effect was -1.78%.

Q: For `CCN(CCNS(=O)(=O)C1CCOCC1)C(=O)OC(C)(C)C`, which Percent Effect is on record?
A: Its Percent Effect is 1.64%.

Q: `O=C1CN(Cc2cn(CC3CCCN(C4CCSCC4)C3)nn2)CCN1` (stereo unspecified) was tested. Which Percent Effect did it give?
A: Its Percent Effect is -8.48%.

Q: `CCC(c1ccc(F)cc1)S(=O)(=O)CCO` (stereo unspecified) was tested. Which Percent Effect did it give?
A: The Percent Effect was 0.117%.

Q: For `Cc1ccc(N2CCCN(C(=O)CCc3ccsc3)CC2)nn1`, which Percent Effect is on record?
A: The Percent Effect was -4.33%.

Q: How did the Percent Effect turn out when `CCNC(=O)C1CCN(Cc2ccc(C(=O)Nc3cnns3)cc2)C1` (stereo unspecified) was run?
A: The Percent Effect was 1.07%.

Q: `COCCN1C(=O)[C@H]2CC[C@@H]1CN(S(=O)(=O)c1ccc(C#N)cc1)C2` was tested. Which Percent Effect did it give?
A: Its Percent Effect is 10.8%.

Q: `Cn1ncnc1NCc1ccc(F)cc1` was tested. Which Percent Effect did it give?
A: The Percent Effect was -10.9%.

Q: For `CC(C)NC(=O)CN(C)C(=O)c1csc(Cc2ccccc2F)n1`, which Percent Effect is on record?
A: The Percent Effect was 5.04%.

Q: With `CCS(=O)(=O)Nc1ccc2[nH]c(C3CCC3)nc2c1` as the molecule, how does the Percent Effect read?
A: Its Percent Effect is -4.1%.

Q: `CC(C)c1nc(CN(C)C(=O)C(O)c2ccc(Cl)cc2)cs1` (stereo unspecified) was tested. Which Percent Effect did it give?
A: Its Percent Effect is -2.36%.

Q: How did the Percent Effect turn out when `Cc1nc2c(c(N3CCCOCC3)n1)CCN(c1nccs1)CC2` was run?
A: The Percent Effect was -16.9%.

Q: Which Percent Effect does the source give for `CC(NCc1nnc2n1CCCC2)c1nc(C(C)(C)C)no1` (stereo unspecified) here?
A: The Percent Effect was -0.825%.

Q: For `Cc1cccc(COc2ccc(C(C)NS(N)(=O)=O)cc2)c1` (stereo unspecified), which Percent Effect is on record?
A: The Percent Effect was 7.65%.

Q: With `CCC(CNC(=O)CCn1cncn1)N1CCc2ccccc2C1` (stereo unspecified) as the molecule, how does the Percent Effect read?
A: The Percent Effect was 1.86%.

Q: How did the Percent Effect turn out when `CCC(NC(=O)c1cnc(N(C)C)nc1C)c1ccc(S(C)(=O)=O)cc1` (stereo unspecified) was run?
A: The Percent Effect was -4.95%.

Q: Which Percent Effect does the source give for `CS(=O)(=O)N1CCN(c2cc(N3CCCC3CO)ncn2)CC1` (stereo unspecified) here?
A: The Percent Effect was -5.51%.

Q: How did the Percent Effect turn out when `Cc1ccc2nc(CN3CCCCC3CCn3cccn3)cn2c1` (stereo unspecified) was run?
A: Its Percent Effect is 4.05%.

Q: `O=C(NCc1ccccn1)c1cc2n(n1)CCNC2` was tested. Which Percent Effect did it give?
A: The Percent Effect was 11.8%.

Q: How did the Percent Effect turn out when `CN(C(=O)c1cccc(C#N)c1)c1nnc(C2CCOC2)s1` (stereo unspecified) was run?
A: Its Percent Effect is 5.31%.

Q: With `CCN(CC)S(=O)(=O)CC(=O)Nc1ccsc1` as the molecule, how does the Percent Effect read?
A: Its Percent Effect is 2.3%.

Q: How did the Percent Effect turn out when `COCc1cccc(NC(=O)NCCCN(C)S(C)(=O)=O)c1` was run?
A: The Percent Effect was -1.69%.

Q: With `Cc1cc(C)n(-c2cccc(NC(=O)N3CCC[C@@H]3CO)c2)n1` as the molecule, how does the Percent Effect read?
A: The Percent Effect was -5.07%.

Q: How did the Percent Effect turn out when `CNC(=O)c1sc2ncccc2c1C1CCN(C(=O)CCOC)C1` (stereo unspecified) was run?
A: Its Percent Effect is 21.5%.

Q: With `Cn1ncnc1NCc1ccc(Cl)cc1` as the molecule, how does the Percent Effect read?
A: Its Percent Effect is 7.15%.

Q: `CCN(Cc1cnc(C)cn1)C1CCN(c2ccccc2)C1=O` (stereo unspecified) was tested. Which Percent Effect did it give?
A: Its Percent Effect is -4.52%.

Q: With `O=C(NC1CCN(c2ccccc2OC(F)F)C1)c1cccnc1` (stereo unspecified) as the molecule, how does the Percent Effect read?
A: The Percent Effect was -0.669%.

Q: How did the Percent Effect turn out when `CCn1cc(CNCCNc2ncc(Cl)cc2Cl)cn1` was run?
A: The Percent Effect was 4.84%.

Q: Which Percent Effect does the source give for `O=C(C1CCCO1)N1CCC(n2cc(-c3ccc(F)cc3)nn2)CC1` (stereo unspecified) here?
A: Its Percent Effect is 3.48%.

Q: `COc1ccc(Cl)cc1C(C(=O)O)N1CCSCC1` (stereo unspecified) was tested. Which Percent Effect did it give?
A: Its Percent Effect is 3.31%.

Q: How did the Percent Effect turn out when `COc1ncccc1C(=O)NCCn1nc(C)ccc1=O` was run?
A: The Percent Effect was -4.66%.

Q: With `Cc1ccc(C(=O)N2[C@@H]3CC[C@H]2CN(C)C(=O)C3)c(=O)[nH]1` as the molecule, how does the Percent Effect read?
A: Its Percent Effect is 8.78%.

Q: Which Percent Effect does the source give for `CCn1cnnc1CCNc1nc(C)cc(C)c1C#N` here?
A: Its Percent Effect is -7.29%.
